Reference: PubChem BioAssay (NCI)
The panel holds about 79,000 compounds, 15% with a hit somewhere; the sample as a whole holds those more often. Calls of active or inactive are those of the source. Cut-off read from the data, not from the text of the source: active = growth inhibition above about 70%; inactive = the rest.

Test: NCI Yeast Anticancer Drug Screen. Data for the bub3 strain (AID 167)
Details: S. cerevisiae bub3 mutant strain, at 50.0 µM, active compounds read high
Description: Growth inhibition of yeast strains with defined genetic alterations is measured as a screen for potential anti-cancer activity. Selected strains with alterations in DNA damage repair or cell cycle control were exposed to compounds and growth inhibition was measured relative to vehicle treated controls. The strain used in this assay is bub3

| Structure (SMILES) | growth inhibition |
| --- | --- |
| Cc1cc(O)ccc1O | 3.5% (inactive) |
| O=c1[nH]nc(SC2CCCCC2)c(=O)[nH]1 | 4.85% (inactive) |
| O=[N+]([O-])c1ccc(Cl)c(S(=O)(=O)O)c1 | 10.8% (inactive) |
| CC(C)OC(=O)c1cc(NC(=S)OC(C)C)ccc1Cl | 32.5% (inactive) |
| CC(C)CCCC(=O)O | -2.95% (inactive) |
| CCc1nc(N)nc(N)c1-c1ccc(Cl)cc1 | -14% (inactive) |
| CCc1nn(Cc2ccccc2)c2nc(C)c(CCc3ccccc3)c(Cl)c12 | 7.35% (inactive) |
| CCN(CC)CCCC(C)Nc1ccnc(/C=C/c2ccc(Cl)cc2)c1 (stereo not given) | -39.5% (inactive) |
| c1ccc(/C(=N\N=C(/c2ccccc2)c2cccs2)c2cccs2)cc1 | 23.6% (inactive) |
| CCCCCCCCCCC(C)Br (stereo not given) | 28.6% (inactive) |
| CC1(c2ccccc2)NC(=O)NC1=O (stereo not given) | -7.65% (inactive) |
| Cc1cc2ccccc2c(O)c1C#N | 1.3% (inactive) |
| O=C(CCNNC(=O)c1ccncc1)NCc1ccccc1 | -9.8% (inactive) |
| O=C(O)COCC(=O)O | 5.85% (inactive) |
| C=CC(O)CCC (stereo not given) | -1.6% (inactive) |
| CCOC(=O)CNN | -14.8% (inactive) |
| Sc1ccc(Nc2c3ccccc3nc3ccccc23)cc1 | 25.6% (inactive) |
| COc1cccc(O)c1O | 9.95% (inactive) |
| Cc1ccncc1C(N)=O | -11% (inactive) |
| Cc1ccc(C(O)C2CC2)cc1 (stereo not given) | -21.6% (inactive) |

| Structure (SMILES) | growth inhibition |
| --- | --- |
| O=C(NN=C1CCCCC1)C(=O)NN=C1CCCCC1 | 10% (inactive) |
| C/C(O)=C(\C=N\C(N)=S)C(=O)Nc1ccccc1 | -2.45% (inactive) |
| CCOC(=O)c1cc(/C=C/c2cccc(Cl)c2)on1 | 8.1% (inactive) |
| CCCC(=O)Nc1ccc2c(c1)CN1C(=O)c3ccccc3C1=N2 | -1.65% (inactive) |
| c1csc(-c2cc(-c3cc(-c4cccs4)[nH]n3)n[nH]2)c1 | -3.05% (inactive) |
| CC(=O)c1c[nH]c2ccccc12 | -2.25% (inactive) |
| CCCOC(=O)C(O)c1ccccc1 (stereo not given) | -13.2% (inactive) |
| O=c1cc(-c2ccccc2)oc2c1ccc1ccccc12 | 52.5% (inactive) |
| COc1ccc2c(c1)CCc1c-2n[nH]c1-c1[nH]nc2c1CCc1cc(OC)ccc1-2 | -16.1% (inactive) |
| NC(=S)NN=C1CCCC1 | -2.45% (inactive) |
| CCc1ccc(/C(C#N)=C/C=C/c2ccccc2)cc1 | 38% (inactive) |
| O=S(=O)(O)c1ccc(O)c2ccccc12 | 11.7% (inactive) |
| Nc1nc(OCc2ccccc2)c2[nH]cnc2n1 | -30.9% (inactive) |
| Cc1ccc(Cl)cc1NC(=O)N(C)CCO | 4.05% (inactive) |
| CCOC(=O)CSc1c([N+](=O)[O-])ncn1C | 8.75% (inactive) |
| C/C(=N\O)C1(O)CCCCC1 | 7.45% (inactive) |
| c1ccc2c(N3CCCCC3)ncnc2c1 | 2.15% (inactive) |
| COc1cc(/C=N\Nc2ccccc2)ccc1OC(=O)c1ccccc1 | 11.8% (inactive) |
| COc1cc(CN)ccc1O | 11.8% (inactive) |
| c1ccc(Sc2ccccc2)cc1 | -7.95% (inactive) |
